# Assay results as given in PubChem BioAssay AID2673 (National Center for Advancing Translational Sciences (NCATS), 2010).
# Inconclusive results are not listed. Unmarked numbers belong to inactive results. Calls of active or inactive are those of the source. Calls come from the whole dose curve; as a rule, active = well fitted activation curve with a large enough effect; inconclusive = small, poorly fitted or top-dose-only effect; inactive = no such curve, though single readings can be large or run the other way.
# Assay: qHTS Multiplex Assay to Identify Dual Action Probes in a Cell Model of Huntington: Cytoprotection confirmation (ATP)
# Details: PC12 HttQ103 induced, ATP luminescence 40 h; series mostly up to 46.1 µM; cytoprotection, positive = protection: at the top concentration
# Procedure, shortened: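 PC12 cells expressing ecdysone-inducible HTT exon 1 (Q103)-GFP, induced with 100 nM tebufenozide and exposed to compounds; cytoprotection read as cellular ATP by ATPlite luminescence.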
Structure (SMILES),"cytoprotection, positive = protection [%]",Potency
C=C1CCC2[C@](C)(CO)[C@H](O)CC[C@@]2(C)[C@@H]1C/C=C1/C(=O)OC[C@H]1O (some centres not stated),-69.3,
Cn1nnnc1Sc1ncnc2scc(-c3ccc(F)cc3)c12,,25.1 µM (active)
COc1ccc(C2=Nc3cc(C)ccc3OC2)cc1,-74.7,
Cn1nnnc1Sc1ncnc2scc(-c3ccc4c(c3)OCO4)c12,,22.4 µM (active)
COc1c(F)c(F)c(C(=O)Nc2ccc3oc(-c4ccncc4)nc3c2)c(F)c1F,-2.97,
Cn1nnnc1Sc1ncnc2scc(-c3ccc[nH]3)c12,,12.6 µM (active)
Cn1nnnc1Sc1ncnc2scc(-c3ccccc3)c12,,25.1 µM (active)
COc1ccc(NC(=O)c2sc(SC)nc2N)cc1,-9.58,
Cn1nnnc1Sc1ncnc2scc(Br)c12,-109,
Cn1nnnc1Sc1ncnc2scc(-c3ccc(C(=O)OC(C)(C)C)cc3)c12,-75.7,
CNCCCN1c2ccccc2CCc2ccccc21,-12.1,
Cn1nnnc1Sc1ncnc2scc(-c3ccc(C#N)cc3)c12,,10 µM (active)
Cn1nnnc1Sc1ncnc2scc(-c3cccc(C(F)(F)F)c3)c12,,14.1 µM (active)
Cn1nnnc1Sc1ncnc2scc(-c3ccccc3F)c12,27.7,
O=C(NCc1ccco1)c1cc2ccc(O)cc2oc1=O,-11.2,
Cn1nnnc1Sc1ncnc2scc(-c3ccccc3Cl)c12,,31.6 µM (active)

Structure (SMILES),"cytoprotection, positive = protection [%]",Potency
CC(=O)OCC1=C(C(=O)O)N2C(=O)[C@@H](NC(=O)Cc3cccs3)[C@H]2SC1,-25.3,
CCc1nc(SCC(=O)Nc2nc3c(s2)CCCC3)c2ccccc2n1,-1.68,
Cn1nnnc1Sc1ncnc2scc(-c3cccc(C#N)c3)c12,,12.6 µM (active)
Cn1nnnc1Sc1ncnc2scc(-c3ccccc3Br)c12,,35.5 µM (active)
CCc1nc(SCC(=O)N2CCCC2)c2ccccc2n1,-17.6,
CCCn1nc([N+](=O)[O-])c(C(C#N)c2nc3ccccc3s2)c(Cl)c1=O (configuration not stated),-23.1,
CCN(Cc1ccncc1)C(=O)c1cc(Br)cc(Br)c1O,-3.56,
Cn1nnnc1Sc1ncnc2scc(-c3cccc(F)c3)c12,,14.1 µM (active)
CC(=O)Oc1cccc(C(=O)O)c1OC(C)=O,-18.4,
N#CCCn1c(Cl)nc2ccccc21,-11.9,
CC(C)(C)n1nnnc1C(c1ccc2ncccc2c1)N1CCSCC1 (configuration not stated),-8.22,
Cn1nnnc1Sc1ncnc2scc(-c3cccc(Br)c3)c12,-108,
CN(C)c1ccc(-c2n(C)c3ccccc3[n+]2C)cc1,-37.4,
Cc1csc(N/N=C/c2ccc(O)c([N+](=O)[O-])c2)n1,-43.6,
CC(=O)c1ccc(-c2csc3ncnc(Sc4nnnn4C)c23)cc1,-23.7,
O=Nc1c(-c2c(O)[nH]c3ccccc23)[nH]c2ccccc12,-39.2,
